Hit rate of the full screen: of about 360,000 compounds, about 1,300 (0.36%) were called active. What follows is part of a selection rich in actives, with near analogues and random picks from the rest. Unmarked numbers belong to inactive results. Cut-off read from the data, not from the text of the source: active = inhibition above about 19%; inactive = the rest.

The experiment relates to T-cell receptor (TCR). Nature of the experiment: small molecules blocking TCR binding to CD3 – biochemical, fluorescence, TAMRA-labeled TCR probe, primary screen (AID 651800).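 Note: recombinant mutant TCR 2C K166C tagged with TAMRA read by polarization; 0% = receptor in buffer alone and 100% = receptor with positive control.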 The following applies: at 9.4 µM, stronger effect = higher value.
Consider `CCN1C(=O)N[C@@H]2C[C@H](C(=O)N3CCCC3)[C@H](C)[C@H](c3ccccc3)C[C@@H]21`, for which the inhibition (in general, the change of the read-out against control, counted positive when it falls) was 2.71%.

Regarding `C=CC[C@]12C[C@@]3(O[C@H](c4ccc(C(F)(F)F)cc4)N=C3C[C@H](c3ccc(OC)cc3)[C@H]1C)N(C1CCN(Cc3ccccc3)CC1)C2=O`, the inhibition is 3.26%.

As for `CC(C)(C)n1nc(C2CC2)c(Br)c1NC(=O)c1ccccc1F`, the inhibition is -0.36%.

On to `COC(=O)C1=C(C)N(Cc2ccc(C(F)(F)F)cc2)C(=NCc2ccc(C(F)(F)F)cc2)NC1c1cccc(Cl)c1` (stereo unspecified), for which the inhibition is 1.76%.

With `COc1ccccc1C(=O)Nn1cnnc1`, the inhibition is -2.57%.

Consider `NCCN1CCN2C(=O)CN(C(=O)c3ccccc3)CC12` (stereo unspecified), for which the inhibition was -1.77%.

Regarding `COc1ccccc1C(=O)NNC(=O)CCN1C(=O)/C(=C\c2ccccc2)SC1=S`, the inhibition was 23.9% (active).

In the case of `Cc1ccc(C)c(NC(=O)CN(C)C(=O)COc2ccc3ccccc3c2)c1`, the inhibition is -2.17%.

As to `O=C1Nc2ccccc2C1=NN=Cc1ccco1`, the inhibition is 4.85%.

With `COc1cc(C(=O)NCC2(c3ccccc3)CCCC2)ccc1OC(C)C`, the inhibition was 35.4% (active).

For `Cc1cc(NCCc2c[nH]c3ccccc23)ccc1Oc1cccnc1`, the inhibition is -1.7%.

With `OC(CCl)CCl`, the inhibition is 2.99%.

Turning to `Cc1ccc(-c2nn(-c3ccccc3)cc2C(=O)Nc2cccc(S(=O)(=O)N3CCOCC3)c2)cc1`, the inhibition was 2.85%.

With `O=C(Nc1ccccc1)c1cc2ccccc2[nH]1`, the inhibition was -3.23%.

`Cc1ccc(CNC(=O)Cc2cn(C)c3ccccc23)cc1`: the inhibition was 6.02%.

With `COC(=O)N1Cc2ccnnc2CC1c1ccccc1Br` (stereo unspecified), the inhibition is 12%.

In the case of `COC(=O)c1c(-c2ccc(OC)cc2)c2c(c3c4ccccc4n(S(=O)(=O)c4ccc(C)cc4)c13)C(=O)N(C)C2`, the inhibition is 0.77%.

As for `COc1ccc(SSc2ccc(OC)cc2C(=O)O)c(C(=O)O)c1`, the inhibition is 5.64%.

In the case of `C[C@H](O)[C@@H]1C(=O)N2CCc3c([nH]c4c(-c5ccc6c(c5)OCO6)cccc34)[C@@H]2C[C@@H]1N(C)C(=O)c1ccco1`, the inhibition is -0.59%.

In the case of `CCCCCCc1cc2cc(-c3nnc(-c4cccc(OC)c4)o3)c(=O)oc2cc1O`, the inhibition is -0.99%.

With `O=C(N/N=C/c1ccc(Br)o1)c1cncc(Br)c1`, the inhibition is -0.44%.

For `COC(=O)C(C(=O)OC)c1ccccc1NS(=O)(=O)c1cccc2ccccc12`, the inhibition is 6.59%.

`N#Cc1ccc(-c2nc3cc(C#N)c(C#N)cc3nc2-c2ccccc2)cc1C#N`: the inhibition is 10.9%.

As for `CC(NC(=O)c1ccccc1F)c1cccc2ccccc12` (stereo unspecified), the inhibition is -0.21%.

Take `O=S1(=O)c2ccc(Br)cc2-n2nncc2CN1Cc1cccc(Cl)c1`: the inhibition is 3.21%.

In the case of `COc1ccc(C(=O)NCCSc2ccccc2C)cc1`, the inhibition was -0.19%.

Take `CCCCCCCCN1C(=O)[C@@H](CC(=O)NCCCC)C[C@@]2(C(=O)OC)C1=C[C@H](C(C)(C)C)O[C@@H]2C`: the inhibition was 4.32%.

Regarding `COC(=O)[C@]12C[C@H](CC(=O)NCc3ccc(OC)c(OC)c3)C(=O)N(Cc3ccccc3)C1=C[C@H](C(C)C)O[C@@H]2C1CC1`, the inhibition was 1.22%.

`O=[N+]([O-])c1ccc(C=Nc2ccc(Cl)cc2Cl)s1`: the inhibition was -1.69%.

`Cc1c(CCC(=O)O)c(=O)oc2c(C)c(OCc3ccccc3Cl)ccc12`: the inhibition was -7.63%.

In the case of `CCc1c(-c2ccccc2OC)ncn1CCc1ccccc1OC`, the inhibition was 7.58%.

Consider `CCN(CC)CCCC(C)n1c2nc(=O)[nH]c(=O)c-2nc2cc(Cl)ccc21` (stereo unspecified), for which the inhibition is 54.6% (active).

In the case of `CN1CCN(/N=C/c2ccc(C#N)cc2)CC1`, the inhibition is 51.9% (active).

For `O=C(NC(=S)Nc1ccccc1C(=O)O)c1ccc(-c2ccc(Br)cc2)o1`, the inhibition is 4.88%.

`COc1ccccc1N(CC(=O)N1CCCCC1)S(=O)(=O)c1ccccc1`: the inhibition was 3.6%.

Consider `Cc1ccc(C)c(CN2CCC(CNC(=O)C3CCCN(c4ncnc5c4nc4n5CCCCC4)C3)CC2)c1` (stereo unspecified), for which the inhibition was -2.34%.

With `Oc1ccc(N=Cc2c(O)ccc3ccccc23)cc1`, the inhibition is 44.6% (active).

On to `O=C(O)c1ccc(-n2nc(-c3ccccc3)c3ccccc3c2=O)cc1`, for which the inhibition is -0.55%.

As for `CN(C)[C@@H]1C(=O)C(C(N)=O)=C(O)[C@@]2(O)C(=O)C3=C(O)c4c(O)ccc(Cl)c4[C@@H](O)[C@H]3C[C@@H]12`, the inhibition was 21.1% (active).

`CC(C)[C@H]1COCCS(=O)(=O)N1Cc1ccccc1-c1cccc2c1sc1ccccc12`: the inhibition is -8.35%.

Take `NNC(=O)c1oc2nc(-c3ccccc3)cc(-c3ccco3)c2c1N`: the inhibition was 16.2%.

Take `Brc1ccc(COCCc2cn(Cc3ccccc3)c3ccccc23)cc1`: the inhibition is -0.9%.

For the molecule `C=CC1=C(C(=O)O)N2C(=O)[C@@H](NC(=O)/C(=N/OCC(=O)O)c3csc(N)n3)[C@H]2SC1`, the inhibition was 25.6% (active).

For `CCCCn1c(=S)[nH]c2cc(S(=O)(=O)N3CCCCC3)ccc21`, the inhibition is 1.03%.

For the molecule `Cc1cc(Br)cn2c(Cc3ccccc3C(F)(F)F)c(-c3ccc(C#N)cc3)nc12`, the inhibition was 4.41%.

As for `CC1CCCN(c2cccc3c2S(=O)(=O)N(Cc2ccc(F)cc2)[C@@H](C)[C@H](c2ccccc2)O3)C1` (stereo partly specified), the inhibition is -3.78%.

For `COC(=O)[C@]12C[C@H](CC(=O)N3CCN(C(=O)C4CC4)CC3)C(=O)N(Cc3ccc4c(c3)OCO4)C1=C[C@H](C(C)(C)C)O[C@@H]2C`, the inhibition was 3.03%.

For `CC(NC(=S)Nc1ccc(S(N)(=O)=O)cc1)c1ccc2c(c1)OCO2` (stereo unspecified), the inhibition is -3.8%.

For the molecule `CC(C)CNc1cccc2c1S(=O)(=O)N[C@H](CC(C)C)CO2`, the inhibition is -1.27%.

For `Cc1cc(=O)n2[nH]c(-c3sccc3-n3c(C)ccc3C)cc2n1`, the inhibition was -6.69%.

For the molecule `Cc1cc2ccccc2n1CCNC(=O)COc1ccc2ccccc2c1`, the inhibition is 60.3% (active).

For the molecule `CC(=O)N(C)c1ccc(NC(=O)Nc2cccc3ccccc23)cc1`, the inhibition is -3.94%.

`COc1cc(OC)cc(C(=O)NCCSCc2ccco2)c1`: the inhibition was 2.08%.

`CNC(=S)NNC(=O)c1oc2nc(-c3ccccc3)cc(-c3ccco3)c2c1N`: the inhibition was 59.3% (active).

Regarding `COc1cc2ccc(C(C)=O)c(O)c2cc1OC`, the inhibition is -7.1%.

As for `Cc1[nH]c2ccccc2c1CC(=O)Nc1ccc(Nc2cccnc2)c(-c2cccc(Cl)c2)c1`, the inhibition is 7.27%.

`C[C@H]1[C@H](c2ccccc2)Oc2cc(Br)ccc2S(=O)(=O)N1Cc1cccc(F)c1`: the inhibition was 2.14%.

`COc1cc(OC)cc(-c2c(-c3ccc(F)cc3)c3cc(-c4ccc5cc[nH]c5c4)ccc3n2C)c1`: the inhibition was -1.04%.

`O=C(Cn1cnc2ccccc21)N/N=C/c1ccco1`: the inhibition is 3.99%.

With `C[C@@H]1CN([C@H](C)CO)C(=O)CCCn2cc(nn2)CO[C@H]1CN(C)C(=O)Nc1ccc(N2CCCCC2)cc1`, the inhibition is -4.6%.

Regarding `COc1ccccc1Cc1c(-c2ccc(F)cc2)nc2ccc(C)cn12`, the inhibition is -1.71%.

Regarding `COCc1[nH]nc2c1C(c1ccccc1)N(c1ccccc1)C2=O` (stereo unspecified), the inhibition was 5.26%.

For `CC(Sc1nnc2c(n1)C1CCC2(C)C1(C)C)C(=O)Nc1ccccc1` (stereo unspecified), the inhibition is 1.84%.

Regarding `COC(=O)c1ccc(CN2C(=O)[C@]3(OCCC=C[C@H]3C)c3c(Br)cccc32)cc1`, the inhibition was -2.86%.

`O=C(Nc1cccc(-c2nc3ccccc3[nH]2)c1)c1ccc(C(=O)Nc2cccc(-c3nc4ccccc4[nH]3)c2)cc1`: the inhibition is 26.7% (active).

For `Nc1ncnc2c1ncn2[C@@H]1O[C@H](C(=O)N[C@@H](CCc2ccccc2)C(=O)NCC(=O)N2CCOCC2)[C@@H](O)[C@H]1O`, the inhibition was 10.8%.

Regarding `O=C(NNC(=O)c1ccccc1O)c1ccccc1O`, the inhibition was 40% (active).

Regarding `COCCCNC(=S)NNC(=O)C(O)(c1ccccc1)c1ccccc1`, the inhibition was 24.9% (active).

As to `O=C(c1cc(-c2ccco2)nc2ccccc12)N(Cc1nnc(-c2ccc(Cl)cc2)o1)C1CC1`, the inhibition is -2.45%.

Turning to `O=C1C(Cc2ccc(O)cc2)NC(=S)N1Cc1ccccc1` (stereo unspecified), the inhibition is 25.9% (active).

As to `CN(C)CCNC(=O)C(C(=O)c1ccccc1)n1ccccc1=O` (stereo unspecified), the inhibition was 27.9% (active).

Regarding `COc1ccc(/C=C/c2c(-c3cccc(C)c3)oc3ccc(-c4ccc5c(c4)OCO5)cc23)cc1`, the inhibition was -3.78%.

With `Cc1cc2c(nc1C)CCCN2C`, the inhibition is -1.06%.

Consider `CCOc1[nH]n(-c2ccc(Cl)cc2)c(=O)c1C=Nc1ccc(O)cc1`, for which the inhibition is 28% (active).

With `COc1ccc(CCNC(=O)Nc2ccc3c(c2)c(=O)n(C)n3C)cc1OC`, the inhibition was -9.13%.

In the case of `Cc1ccc(NC(=O)C(=O)NCc2ccc(/C=N/NC(=O)c3c(C)nc4cc(C)ccn34)o2)cc1`, the inhibition is 5.69%.

With `COCCNC(=O)Nc1ccc2nc(-c3ccco3)c(-c3ccco3)nc2c1`, the inhibition was 48% (active).

Consider `COCCOC(=O)c1sc(=S)n(CCOC)c1N`, for which the inhibition is 38.1% (active).

With `CCOc1cc(/C=N/NC(=O)c2cccc(S(=O)(=O)N3CCOCC3)c2)ccc1OCC(=O)N(C)C`, the inhibition was -6.38%.

Take `CC1(C)OC(=O)C2=C(CC(CCc3ccccc3)OC2c2ccc(Cl)cc2)O1` (stereo unspecified): the inhibition was 0.34%.

Take `COC(=O)[C@]12C[C@H](CC(=O)NCc3cccc(C(F)(F)F)c3)C(=O)N(Cc3ccc4c(c3)OCO4)C1=C[C@H](COCc1ccccc1)O[C@@H]2C`: the inhibition was 0.9%.

The record behind these values is PubChem BioAssay AID651800 (The Scripps Research Institute Molecular Screening Center, 2012).
